In PubChem BioAssay (NCI) one finds growth data, which are given here for 38 compounds.

About 83,000 compounds went through this panel and 20% of them were active in at least one assay; those are over-represented in the sample as a whole.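 Testing used 96-well plates and a 48-hour single-concentration exposure. Example: -40 means 40% of the starting cells died.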 Active and inactive are the calls of the source. How the source made its calls: active means growth percent below 10; inactive means the rest.

This assay has as its system A498 renal. Kind of assay: NCI-60 one-dose screen, 48 h (100 = growth as untreated, 0 = no growth, -100 = all killed). The note with it: 10 µM unless noted.
In the case of `O=C(Nc1nc2ccccc2s1)Nc1ccccc1Cl`, the growth is 162% (inactive). The value for `Cc1ccc(C(=O)Nc2cc(-n3ccnc3C)cc(C(F)(F)F)c2)cc1C#Cc1cnc2cccnn12` was -18.4% (active); that for `O=C(c1ccc(O)cc1)C1[C@H](c2ccc(Cl)cc2)[C@@H](c2ccccc2)NC12C(=O)Nc1ccccc12` (stereo partly drawn) was -2.62% (active). To `COc1ccc(-c2nc3ccc(-c4nnc(SCC(=O)Nc5ccc(/C(C)=N\O)cc5)o4)cc3[nH]2)cc1` belongs 166% (inactive); to `C[C@H]1[C@@H](CC(=O)N[C@@H](Cc2coc3ccccc23)B(O)O)O[C@@H]2OC3(C)CC[C@H]4[C@H](C)CC[C@@H]1[C@@]24O3`, 44.5% (inactive). In the case of `Cc1cc(C(NC(=O)C2CC3(CC(Nc4cccc5c4C(=O)N(C4CCC(=O)NC4=O)C5=O)C3)C2)c2ccc3c(c2)OC(F)(F)O3)c(O)c2ncccc12` (stereo not drawn), the growth was 115% (inactive). To `NC(=O)c1ccc(-c2ccc3ncnc(N4CCc5cc(F)c(Cl)cc54)c3c2)cn1` belongs 74.7% (inactive); to `CCN1C(=O)N(CC)C2NNC(Sc3c(C(=O)O)c4ccccc4n(CCC(C)C)c3=O)=NC21` (stereo not drawn), 76.4% (inactive). On to `COc1ccc2[nH]c(O)c(N=Nc3nc(-c4ccc(Cl)cc4)cs3)c2c1`, for which the growth was -89.7% (active). As for `CC[C@]12C=CCN3CC[C@@]4(c5ccc(OC)cc5N(C)[C@H]4[C@@](O)(C(=O)OC)[C@@H]1OC(=O)CCCC[P+](c1ccc(F)cc1)(c1ccc(F)cc1)c1ccc(F)cc1)[C@@H]32`, the growth is 99.2% (inactive).

Turning to `COc1cccc(/C=C/c2nc3ccccc3c(=O)n2CC(=O)Nc2ccccc2)c1`, the growth is 28% (inactive). As to `O=C(c1ccc(Cl)cc1)C1[C@H](c2ccccc2Cl)[C@@H](c2ccccc2)NC12C(=O)Nc1ccc(Br)cc12` (stereo partly drawn), the growth is -48% (active). Consider `O=C(CSc1nnc(-c2ccc(-c3nc4ccc(Cl)cc4[nH]3)cc2)o1)Nc1ccc(Cl)cc1`, for which the growth was 127% (inactive). For `N#Cc1c(NC(=O)N2CCOCC2)n(-c2ccc(OC(F)(F)F)cc2)c2cc(F)ccc12`, the growth is 177% (inactive). To `O=C(N/N=C/c1ccc(Cl)o1)c1[nH]c2ccc(Br)cc2c1-c1ccccc1` belongs -25.6% (active); to `CC1=C(C(=O)OCc2ccccc2)C(c2cccc3ccccc23)n2c(nc3ccccc32)N1` (stereo not drawn), 62.6% (inactive); to `CC1=NN(C2=NC(=O)C(CC(=O)Nc3ccccc3C(F)(F)F)S2)C(c2ccc(N(C)C)cc2)C1` (stereo not drawn), 79.2% (inactive). Regarding `CN1C(=O)C2(C(C#N)=C(c3ccc(Cl)cc3)Nc3c2c(-c2ccccc2)nn3-c2ccccc2)c2ccccc21` (stereo not drawn), the growth is 144% (inactive). To `O=[N+]([O-])c1cccc(-c2nnc3c(/C=C/c4ccc(F)cc4)nc4ccccc4n23)c1` belongs 102% (inactive); to `COC(=O)c1cc(C(C)=O)n2c3ccccc3c3ccccc3c12`, 121% (inactive); to `CCCCCCCOc1ccc(S(=O)(=O)Nc2ccc(C)c(F)c2C(=O)O)cc1`, 102% (inactive).

`COc1ccc2[nH]cc(-c3cc4nc(-c5cn(C)c6ncc(Br)cc56)cc(N)n4n3)c2c1`: the growth was -51% (active).

`COc1ccc2c(c1)N=c1c-2cc2c(O)[nH]c(=S)n2c1=O`: the growth is 105% (inactive). For the compound `CC(C)C[C@H](NC(=O)[C@@H]1CCCCCCCCCCC(=O)N[C@@H](CC(=O)N2CCC[C@@H]2C2CCCC2)C(=O)N1)B(O)O`, the growth was -87.2% (active). To `O=C1NC(=S)/C(=C/c2cn(-c3ccccc3)nc2-c2ccccc2)S1` belongs -4.62% (active); to `CN(C)C(=O)c1cc(-c2ccc3ncnc(N4CCc5cc(F)c(Cl)cc54)c3c2)cnc1N`, -84.2% (active); to `N#C/C(=C/c1ccc(Cl)cc1)c1nnc(NC(=O)c2ccc(-n3c(=O)[nH]c4ccccc4c3=O)cc2)s1`, 116% (inactive). `COc1c(B(O)O)cc(F)cc1-c1nc2c(F)cc3[nH]ncc3c2c2c1CCCC2`: the growth was -30.7% (active). `O=C(CSc1nc2sc3c(c2c(=O)n1-c1ccc(Cl)cc1)CCCC3)NNC(=O)c1ccc(Br)cc1`: the growth is 127% (inactive).

As for `CN(C)c1ccc(/C=C/c2n(Cc3ccc4ccccc4c3)c3ccccc3[n+]2Cc2ccc3ccccc3c2)cc1`, the growth is -82.1% (active). The value for `COc1ccc2[nH]c(=O)cc(-n3ncc(C(=O)/C=C/c4cc(OC)c(OC)c(OC)c4)c3C)c2c1` was 0.493% (active); that for `COc1ccc(C(=O)C[n+]2cccc3c4ccccc4ccc32)cc1` was 102% (inactive); that for `CN1CCc2c(sc3ncnc(N/N=C/c4cccc(Cl)c4Cl)c23)C1` was 114% (inactive). To `COc1ccc2[nH]c(O)c(N=Nc3nc(-c4ccccc4)cs3)c2c1` belongs -34.8% (active). The value for `COc1ccc(N=Nc2c(N)nn3c(N)c(C#N)c(-c4ccc(F)cc4)nc23)cc1` was 155% (inactive); that for `C=CCSc1nnc(-c2ccc(-c3nc4ccccc4[nH]3)cc2)o1` was 113% (inactive); that for `Cc1oc(-c2ccccc2)nc1CN[C@@H]1C[C@@H]2C[C@H]([C@H]1C)C2(C)C` was 31.6% (inactive). For `COc1ccc(NC2=C(I)C(=O)C(C)=C(C)C2=O)cc1`, the growth is 113% (inactive).
